Source: PubChem BioAssay (NCI)
This is part of a sample that, as a whole, favours compounds with a hit. Of some 79,000 tested, about 15% had one in any assay. Values without a mark were called inactive. Cut-off read from the data, not from the text of the source: active = growth inhibition above about 70%; inactive = the rest.

assay: NCI Yeast Anticancer Drug Screen. Data for the rad50 strain (AID 155);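 note: 0% = growth of vehicle-only cultures of the same strain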; settings: S. cerevisiae rad50 strain growth inhibition; at 50.0 µM; active compounds read high
Outline: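 Vehicle-treated cultures provide the reference for the growth inhibition reported for compound-exposed, repair-deficient yeast.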

Row | Structure (SMILES) | growth inhibition [%]
1 | Cc1ccc(S(=O)(=O)/N=C2\CCN(S(=O)(=O)c3ccccc3)N2S(=O)(=O)c2ccc(C)cc2)cc1 | 17.6
2 | C=C1C(OC(C)=O)CC(OC(C)=O)C2(C)C(OC(C)=O)C(OC(C)=O)C3=C(C)C(OC(=O)/C=C/c4ccccc4)CC(C(OC(C)=O)C12)C3(C)C (stereo not given) | 4.8
3 | CCN(CC)c1nc(Cl)nc(C(N)=O)c1N | 4.85
4 | CO/N=C(\C(=O)N(C)n1cnnc1)c1csc(NC(c2ccccc2)(c2ccccc2)c2ccccc2)n1 | 21.7
5 | CC(=O)NNC(=S)N/C=C(\C#N)C(=O)c1ccc2ccccc2c1 | -59.4
6 | CCCCCCCCC(=O)c1ccc(N=Nc2ccc(OCC)cc2)cc1 | -6
7 | CCC(CCCN)Nc1cc(OC)cc2c(C)ccnc12 (stereo not given) | -53.9
8 | COc1ccc2cc(NC(=O)N/N=C\c3ccc(Cl)cc3)ccc2c1 | 33.2
9 | CSc1ccc(NC(=O)Nc2cc(C)c(C)cc2C)cc1 | 16.6
10 | CC1(C)C2CCC(=O)C1CC2 (stereo not given) | 6.75
11 | C=C(Br)CN=CN(C)C | 23.6
12 | CC12CCC(CC1)C2(C)C | 5.6
13 | O=C(OC1CCCC1OC(=O)c1ccccc1)c1ccccc1 (stereo not given) | -11.5
14 | ClCCCc1ccccc1C1=NCCc2ccccc21 | 28.4
15 | Cc1cc(Cl)cc(C(=O)O)c1O | 5.7
16 | CC(=O)n1cc2cc([N+](=O)[O-])ccc2n1 | -13.4
17 | COc1ccc2ccc3c(c2c1)C(=O)C(CC(N)=O)C3 (stereo not given) | 1.75
18 | CC1CCC2(CC1)CC(=O)N(N1CCCCC1)C2=O (stereo not given) | 11.3
19 | NC(=S)N/N=C/c1ccc(Cl)cc1Cl | 65.7
20 | O=C(O)c1ccc(C(=O)O)nc1 | -39.7

Row | Structure (SMILES) | growth inhibition [%]
21 | CC(=O)/C=C/C=C\C=C/N=C(c1ccccc1)c1ccccc1 | -7.5
22 | Cc1ccc(S(=O)(=O)OC(F)(F)C(F)(F)F)cc1 | 7.8
23 | Cc1ccc(NC(=O)CC/C(CC(=O)C(C)(C)C)=N/NC(=O)C(N)=O)cc1C | -2.75
24 | CN(C)c1ccc(N=Nc2cccc3ncccc23)cc1 | 2.1
25 | COC(=O)c1ccc(SCCC(C)=O)cc1 | -8
26 | CCSC(SCC)C(O)C(O)C(O)C(C)O (stereo not given) | 31.8
27 | CC(=O)c1cccc(NC(=O)N(C)C2CCCCC2)c1 | 5.65
28 | CCOC(=O)CC(=O)C(=O)NNC1=NCCCN1 | 7.25
29 | COc1cc([C@@H]2OC(=O)C3C2C(=O)O[C@H]3c2ccc(O)c(OC)c2)ccc1O (stereo not given in full) | 7.55
30 | Cc1csc(C)[n+]1CC(=O)c1ccccc1 | -10
31 | COC1/C=C/OC2(C)Oc3c(C)c(O)c4c(O)c(c5c(nc(-c6ccco6)n5-c5ccccc5)c4c3C2=O)NC(=O)/C(C)=C\C=C\C(C)C(O)C(C)C(O)C(C)C(OC(C)=O)C1C (stereo not given) | -6.2
32 | COc1cc(C=O)ccc1OC(=O)Nc1cc(Cl)ccc1C | 6.6
33 | CCOC([O-])=N/C(=N/[n+]1ccc(C)cc1)c1ccccc1 | 8.35
34 | Cc1ccc(S(=O)(=O)N/N=C(\c2nc3ccc([N+](=O)[O-])cc3[nH]c2=O)C(O)c2ccccc2Cl)cc1 (stereo not given) | -1.2
35 | O=[N+]([O-])C1(CO)COC2(OC1)c1ccccc1-c1ccccc12 | 0.5
36 | O=C1c2ccccc2-c2nc(/C=C/c3ccccc3)cc3c2c1nc1ccccc13 | 10.2
37 | Clc1nc(-c2ccccc2)nc2ccccc12 | -10.1
38 | CCOc1cc(C)c2cccc(C)c2n1 | 17.1
39 | Cc1ncc([N+](=O)[O-])n1CCNC(=O)CCCn1cnc([N+](=O)[O-])n1 | -17.8
40 | Cc1cc(OC(=O)c2ccccc2)cc(C)c1OC(=O)c1ccccc1 | 10
